Screening data: PubChem BioAssay, several laboratories
The list is not random: actives were taken first. Their share in the collection is about 2.5%.
Efflux pump mplx: inhibitors of Candida efflux pumps in yeast, primary screen, S. cerevisiae, Nile Red, multiplex; S. cerevisiae Candida pump triplex; inhibition, % at 10 µM; 330,000 tested, 0.44% active; AID 485275, 2010;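 active = plate passing quality check with inhibition over a set limit, or well fluorescence over plate mean plus 4 SD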;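 note: Nile Red retained in pooled yeast measured as flow cytometry median fluorescence; 0% = buffer negative control and 100% = Enniatin B positive control; higher means more Nile Red kept so more efflux inhibition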
SUMO Mot1 rescue: yeast Mot1-301 growth rescue at high temperature, primary screen, SUMOylation pathway inhibitor project, S. cerevisiae, ATP luminescence, 38.5C | growth rescue, % at 18.8 µM | 320,000 tested, 1% active | S. cerevisiae Mot1-301 growth rescue; percent above DMSO median, 100 means doubled;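 active = every valid replicate shows activation above 250% relative to neutral control wells; inactive = the rest, any valid replicate at or below 250%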;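 note: OY570 slx delta 5 strain wells were the positive control but not used for scaling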
AI-2 QS modul: Vibrio harveyi AI-2 quorum sensing modulators, primary screen, JMH597 strain, luminescence/OD600 ratio. Vibrio harveyi JMH597 AI-2 luminescence/OD600 ratio, 9 h; hits give low values; strain lacks LuxN and CqsS sensors; 0 = neutral-control median. 300,000 tested, 0.4% active. AID 2094, 2009. activity change, % at 7.5 µM; in the data active = activity change below about -75%, passing the limit was not always enough;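 note: luminescence divided by OD600 gain over 9 h not by final OD600 alone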
V-ATPase pH: regulators of yeast V-ATPase proton pumping, primary screen, pHLuorin cytosolic pH fluorescence; S. cerevisiae; response, % at 10 µM; 350,000 tested, 0.37% active; AID 504577, 2011; in the data active = response mostly above about 7.3%, no sharp cut-off; inactive = mostly below about 5.4%; note: actives read high
ATG4B inh: ATG4B protease inhibitors, primary screen, biochemical, fluorescence, uHTS; Cysteine protease ATG4B (Homo sapiens), Q9Y4P1; ATG4B cleavage of LC3-PLA2, NBD-HPC fluorescence, 1 h; inhibition, % at 8.33 µM; 340,000 tested, 0.51% active; AID 504462, 2011; in the data active = inhibition above about 40%
Target sequence (Q9Y4P1 whole entry, looked up): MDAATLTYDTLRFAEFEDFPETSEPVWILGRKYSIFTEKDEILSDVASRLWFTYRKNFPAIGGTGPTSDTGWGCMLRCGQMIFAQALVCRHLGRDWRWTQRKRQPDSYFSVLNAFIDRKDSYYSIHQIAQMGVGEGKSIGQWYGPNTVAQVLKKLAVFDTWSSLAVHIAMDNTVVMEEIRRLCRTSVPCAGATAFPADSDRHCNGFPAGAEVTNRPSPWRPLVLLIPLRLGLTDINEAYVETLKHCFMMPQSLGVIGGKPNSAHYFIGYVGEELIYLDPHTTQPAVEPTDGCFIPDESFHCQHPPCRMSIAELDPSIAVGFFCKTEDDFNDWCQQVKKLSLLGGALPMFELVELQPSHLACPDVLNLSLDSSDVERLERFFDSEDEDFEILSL
* marks the source's active call; other numbers are inactive results; x = no result shown; ! = not active in a repeat.

SMILES | Efflux pump mplx | SUMO Mot1 rescue | AI-2 QS modul | V-ATPase pH | ATG4B inh
Nc1nc2nn(-c3ccccc3)nc2c(=O)[nH]1 | -0.1 | -9.6 | 15.8 | 0.2 | -7.0
CC1(C)CC(=O)/C(=N/Nc2ccc(Cl)cc2)CO1 | -0.1 | 274.9* | -22.6 | 2.2 | -1.0
O=C(CCc1nnc(CCCCc2ccccc2)o1)N1CCCC(O)C1 (stereo not given) | -0.1 | 275.7* | 16.1 | -7.2 | 8.5
Cc1ccc(S(=O)(=O)N2CCCCC2)cc1NC(=O)COC(=O)c1ccc2c(c1)OCO2 | -0.1 | -23.1 | 8.4 | 18.0* | -0.4
COCc1ccc(C(=O)N2CCCC(N3CCN(c4cccc(Cl)c4)CC3)C2)s1 (stereo not given) | x | x | x | -0.2 | x
O=C(NCc1ccccn1)c1cccc(S(=O)(=O)N2CCc3ccccc32)c1 | -0.1 | 3.8 | x | -3.4 | -10.0
Cc1ccc(CNc2ccc(N3CCOCC3)cc2)cc1 | -0.1 | -11.6 | x | 11.3* | 7.9
N#C/C(=C/c1cc[nH]c1)C(N)=S | -0.1 | 294.9* | -4.9 | -1.7 | 5.5
COc1cc(C2NC(=S)NC(O)(C(F)(F)F)C2C(=O)c2cccs2)cc(OC)c1O (stereo not given) | 0.1 | -8.1 | 12.2 | -0.8 | 4.6
O=C(COC(=O)C1=COCCO1)Nc1ccc(F)c(F)c1 | -0.4 | 608.6* | 20.3 | -0.9 | 4.2
CC1(c2ccc(OC(F)F)cc2)NC(=O)N(CC(=O)Nc2ccc(F)cc2)C1=O (stereo not given) | -0.1 | 11.2 | -93.7* | -0.5 | -0.4
O=C(NCc1ccco1)c1ccc([N+](=O)[O-])o1 | 0.2 | 230.5 | -165.0* | 0.7 | -1.8
CC(Oc1ccc(F)cc1)C(=O)Nc1cc(S(=O)(=O)N2CCOCC2)ccc1N1CCCCC1 (stereo not given) | 0.0 | -2.3 | -3.6 | 0.9 | -4.9
O=C(Nc1ccccc1)C(Cl)C(=O)c1ccccc1 (stereo not given) | 0.4 | -6.8 | -81.8* | 1.7 | -9.0
CCC(C)NC(=O)c1cnc2n(c1=O)CCS2 (stereo not given) | 0.1 | -0.5 | x | 9.2 | -8.2
COc1ccc(C(=O)c2c[nH]c(C(=O)NCCCn3ccnc3)c2)cc1 | -0.2 | 9.2 | 1.1 | 2.9 | -0.6
COc1ccc(-c2sc3ccccc3c2-c2ccc(OCCN3CCCCC3)cc2)cc1 | -0.1 | -20.8 | x | 2.9 | 4.6
O=C(NNC(=O)c1ccncc1)Nc1cccc(C(F)(F)F)c1 | -1.1 | -1.4 | 10.1 | -2.6 | 4.9
Cn1ncc(S(=O)(=O)Cc2ccccc2)c(Cl)c1=O | 0.0 | -6.7 | 60.9 | 19.2* | -3.8
O=c1[nH]c2cc(Br)cnc2nc1/C=C(\O)c1ccc(F)cc1 | 0.1 | 338.4* | -1.6 | x | 5.0
Cc1c(C(=O)NC2CCC(C)CC2)oc2ccccc12 (stereo not given) | 0.0 | -6.0 | 7.0 | 2.0 | -0.5
O=C(O)C1CCN(Cc2ccccn2)CC1 | -0.1 | -12.8 | 14.3 | 5.3 | -13.9
CCN(CC)C(=O)Cn1c(=O)oc2ccccc21 | -0.1 | 389.1* | 16.3 | 1.9 | -6.1
CC(C)C[C@H](NC(=O)c1[nH]cnc1C(=O)Nc1ccc(CNC(=O)OC(C)(C)C)cc1)C(=O)OCc1ccccc1 | 0.1 | 325.3* | -19.1 | -2.0 | -6.0
CSc1cccc(CN2CCCC(CO)(Cc3cccc(Cl)c3)C2)c1 (stereo not given) | 0.2 | -7.2 | 20.5 | -3.2 | 3.2
SMILES | Efflux pump mplx | SUMO Mot1 rescue | AI-2 QS modul | V-ATPase pH | ATG4B inh
COc1ccc(C(=O)NCCc2c[nH]c3ccccc23)cc1 | 0.0 | 10.6 | 9.7 | -4.9 | 2.0
CC(C)(C)c1ccc(C(=O)Nc2cccc(-n3cnnn3)c2)cc1 | 0.6 | -19.0 | -7.0 | -1.0 | -11.4
O=C(Nc1cccnc1)c1ccc([N+](=O)[O-])o1 | 0.4 | 1.9 | -107.8* | 0.9 | -11.4
CCCCn1c(/C=C/c2ccco2)nc2ccccc21 | -0.1 | 12.2 | 16.0 | -0.2 | 9.4
CC(=O)Nc1cccc(Oc2nc(-c3ccccn3)nc3ccccc23)c1 | 0.0 | 531.9* | 7.8 | 1.7 | -7.2
N#Cc1ccsc1NC(=O)C1CCN(S(=O)(=O)c2cccs2)CC1 | 0.0 | 15.4 | 13.0 | -4.9 | -0.2
COc1ccc(Cl)cc1NC(=S)N1CCN(C(=O)c2ccco2)CC1 | -0.2 | 357.0* | 7.6 | -4.7 | 2.2
NS(=O)(=O)c1cc2c(cc1Cl)NC(C1C[C@H]3C=C[C@@H]1C3)NS2(=O)=O (stereo not given in full) | 0.0 | 562.8*! | 30.4 | -7.5 | -0.4
Nc1ccc2nc(SCC(=O)Nc3ccc(N4CCOCC4)c(Cl)c3)sc2c1 | -0.2 | -6.5 | 28.2 | 1.1 | -2.1
CCCCCCC1CC(C)(C(=O)CNc2nncs2)OC1=O (stereo not given) | 1.2 | -12.4 | -76.3* | 1.4 | -4.0
Oc1c(I)cc(Cl)c2cccnc12 | 0.1 | 82.7 | -107.8* | 0.8 | 11.5
O=C(COc1ccc(S(=O)(=O)N2CCOCC2)cc1Cl)NC1CCCCC1 | 0.1 | 338.4* | 10.6 | -0.7 | 4.8
O=C(O)C1CC=CCC1C(=O)Nc1cc(Cl)ccc1Cl (stereo not given) | 0.2 | 1.7 | -1.9 | 0.5 | 1.5
CSc1ccccc1NC(=O)CSc1nnc(CNC(=O)c2ccccc2F)n1C | -0.2 | 307.6* | 15.8 | 1.9 | -0.5
O=S(=O)(Nc1nc2ccccc2nc1Nc1ccc2c(c1)OCO2)c1ccccc1 | 0.0 | -3.0 | 34.2 | -2.1 | 3.0
COC(=O)Cc1c(C)c2ccc(OC(=O)c3ccccc3)cc2oc1=O | 0.1 | -11.5 | 32.8 | 20.2* | 4.3
Cc1ccc(SC(C)C(=O)Nc2ccccc2-c2ccccc2)cc1 (stereo not given) | -0.1 | -5.0 | 4.7 | 3.6 | 30.6
O=[N+]([O-])c1cccc(C2NCC(c3ccccc3Cl)c3c2[nH]c2ccccc32)c1 (stereo not given) | 0.1 | 564.1* | x | 1.8 | 19.4
O=C(Nc1nc(-c2ccc3ccccc3c2)cs1)c1ccc(N2C(=O)CCC2=O)cc1 | 0.0 | 152.3 | 10.5 | 2.1 | -10.1
Cc1nn(-c2ccccc2)c(-c2ccccc2[N+](=O)[O-])c1C(=O)O | 0.0 | 293.8* | 13.1 | 3.2 | 8.8
CCOc1ccc(C(=O)C(CN2CCOCC2)c2ccccc2)cc1 (stereo not given) | 0.4 | 286.9* | 26.8 | -0.8 | 1.3
COc1cc(C(=O)Nc2cccc(-c3nnc(-c4ccco4)o3)c2)ccc1OC(C)=O | -0.2 | 124.4 | 26.6 | 0.2 | -10.7
O=C1CN(S(=O)(=O)c2cc(Br)ccc2Br)CCN1 | 0.1 | -2.9 | x | 0.6 | 0.7
CN(C1=NS(=O)(=O)c2ccccc21)c1ccc(OC(=O)c2ccncc2)cc1 | -0.1 | -1.4 | 17.9 | 6.3 | 0.2
O=C(O)CC/C(=N/Nc1ccc([N+](=O)[O-])cc1)C(=O)O | 0.0 | 208.3 | 12.6 | 4.2 | 1.3
